Measurements reported in PubChem BioAssay AID743366 (National Center for Advancing Translational Sciences (NCATS), 2014).

test: qHTS profiling of inhibitors of Plasmodium falciparum (HB3) proliferation (acoustic dispense); conditions: P. falciparum HB3 in erythrocytes, SYBR Green, 72 h; at 49.8 µM (top of the series) unless noted

Compound | activity (normalised, proliferation)
C=C[C@@H]1CN2CC[C@@H]1C[C@H]2[C@H](O)c1ccnc2ccc(OC)cc12 | 0.317%
CC[C@H]1OC(=O)[C@H](C)[C@@H](O[C@H]2C[C@@](C)(OC)[C@@H](O)[C@H](C)O2)[C@H](C)[C@@H](O[C@@H]2O[C@H](C)C[C@H](N(C)C)[C@@H]2O)[C@](C)(O)C[C@@H](C)CN(C)[C@H](C)[C@@H](O)[C@]1(C)O | -0.367%
CCN(CC)CCNC(=O)c1c(C)[nH]c(C=C2C(=O)Nc3ccc(F)cc32)c1C | 0.208% [at 100 µM]
O=C1C(=O)c2ccccc2C(O)=C1C1CCC(c2ccc(Cl)cc2)CC1 (centres undefined) | 3.49%
O=C1c2c(O)ccc(O)c2C(=O)c2c(NCCNCCO)ccc(NCCNCCO)c21 | -5.84%
COc1cc([C@@H]2c3cc4c(cc3[C@@H](O[C@@H]3O[C@@H]5CO[C@@H](c6cccs6)O[C@@H]5[C@H](O)[C@@H]3O)[C@H]3COC(=O)[C@H]23)OCO4)cc(OC)c1O | -0.0351%
O=C1c2ccccc2-[n+]2ccc3c([nH]c4ccccc43)c21 | 4.27%
CCC[C@H](Nc1nc(-c2ccc(NC(=O)NCC)c(OC)c2)ncc1C)c1cccnc1 | -0.168%
C1CCC(C(CC2CCCCN2)C2CCCCC2)CC1 (centres undefined) | -0.0393%
CCS(=O)(=O)Nc1ccc2[nH]c(O)c(C(=Nc3ccc(CN4CCCCC4)cc3)c3ccccc3)c2c1 | -1.43%
Cc1[nH]c2ccccc2c1CCNCc1ccc(C=CC(=O)NO)cc1 | -2.24%
Cc1ccc([N+](=O)[O-])cc1S(=O)(=O)N(C)N=Cc1cnc2ccc(Br)cn12 | 13.3%
COc1cc(NC(C)CCCN)c2ncccc2c1 (centres undefined) | 0.241%
CN(Cc1cnc2nc(N)nc(N)c2n1)c1ccc(C(=O)N[C@@H](CCC(=O)O)C(=O)O)cc1 | 0.621%
Cn1cc(CNCC2CCN(c3ncc(C(=O)NO)cn3)CC2)c2ccccc21 | -0.786%
C=CCNc1c(O)cc2c(O)c1C[C@@H](C)C[C@H](OC)[C@@H](O)[C@@H](C)C=C(C)[C@H](OC(N)=O)[C@@H](OC)C=CC=C(C)C(=O)N2 | -1.74%
COC(=O)c1ccc2c(C(=Nc3ccc(N(C)C(=O)CN4CCN(C)CC4)cc3)c3ccccc3)c(O)[nH]c2c1 | 35.3%

Compound | activity (normalised, proliferation)
C[C@H]1c2cccc(O)c2C(O)=C2C(=O)[C@]3(O)C(O)=C(C(N)=O)C(=O)[C@@H](N(C)C)[C@@H]3[C@@H](O)[C@@H]21 | 2.34%
COc1ccc(-c2ccc3ncc4c(c3c2)n(-c2ccc(N3CCNCC3)c(C(F)(F)F)c2)c(=O)n4C)cn1 | 5.42%
COc1ccc2nc3cc(Cl)ccc3c(Nc3cc(CN4CCCC4)c(O)c(CN4CCCC4)c3)c2n1 | -3.23%
CCNC(=O)c1noc(-c2cc(C(C)C)c(O)cc2O)c1-c1ccc(CN2CCOCC2)cc1 | 117%
C=CCNC1=C2C[C@@H](C)C[C@H](OC)[C@@H](O)[C@@H](C)C=C(C)[C@H](OC(N)=O)[C@@H](OC)C=CC=C(C)C(=O)NC(=CC1=O)C2=O | -2.45%
O=C(Nc1cn[nH]c1-c1nc2ccc(CN3CCOCC3)cc2[nH]1)NC1CC1 | 1.76%
O=C1NC(=O)C(=Cc2ccc3nccc(-c4ccncc4)c3c2)S1 | 0.554%
CCCCCCCCCCOc1cc2c(=O)c(C(=O)OCC)c[nH]c2cc1OCC | -0.332%
COc1ccc2cc3[n+](cc2c1OC)CCc1cc2c(cc1-3)OCO2 | -1.06%
CC(=O)Nc1nc(C)c(-c2ccc(Cl)c(S(=O)(=O)NCCO)c2)s1 | -1.46%
c1cncc(CN2CCC(n3ncc4c(N5CCOCC5)nc(-c5ccc6[nH]ccc6c5)nc43)CC2)c1 | -0.669%
CCCC[C@@H]1C[C@@H](C(=O)NC([C@H](C)Cl)[C@H]2O[C@H](S)[C@H](O)[C@@H](O)[C@@H]2O)N(C)C1 (some centres undefined) | 3.44%
CC[C@H]1OC(=O)[C@H](C)C(=O)[C@H](C)[C@@H](O[C@H]2O[C@H](C)C[C@H](N(C)C)[C@@H]2O)[C@](C)(OC)C[C@@H](C)C(=O)[C@H](C)[C@H]2N(CCCCn3cnc(-c4cccnc4)c3)C(=O)O[C@]12C | 5.95%
CC[C@@]1([C@@H]2O[C@@H]([C@H]3O[C@@](O)(CO)[C@H](C)C[C@H]3C)C[C@H]2C)CC[C@H]([C@]2(C)CC[C@]3(C[C@H](O)[C@@H](C)[C@@H]([C@@H](C)[C@@H](OC)[C@H](C)C(=O)O)O3)O2)O1 | 1.41% [at 23.2 µM]
C=C[C@@H]1CN2CCC1C[C@@H]2C(O)c1ccnc2ccc(OC)cc12 (some centres undefined) | 1.73%
COc1ncc(-c2ccc3nccc(-c4ccnnc4)c3c2)cc1NS(=O)(=O)c1ccc(F)cc1F | -1.51%
CSc1cccc(Nc2ncc3cc(-c4c(Cl)cccc4Cl)c(=O)n(C)c3n2)c1 | 3%
